# Data taken from the supplement of paper PMC10127200.
# Where a name gives a salt, the structure may show the parent alone.
# Legend:
# Test in all cases: Euclidean distance of Cell Painting phenotypic profile (signed KS, 77 features) to DMSO centroid (dimensionless distance); 5 or 10 uM (library dependent); higher = stronger phenotypic change vs DMSO (phenoactivity)
# Conditions in all cases: 48 h
# 786-O = test system: 786-O
# Summary of the method: (§1)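 Harmony extracted 77 features from 20X confocal images (9 fields/well) of stained cells, scoring each as a signed Kolmogorov-Smirnov statistic against same-plate vehicle wells. The cells, five cancer lines and a healthy fibroblast line, had received library compounds for 48 h at 10 or 5 uM depending on library, with 0.1% DMSO final. Phenoactivity is the Euclidean distance from each plate-position-corrected, correlation-weighted, top-dose replicate-averaged profile to the median vehicle profile.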
# A549 = test system: A549
# Summary of the method: as §1
# DU145 = test system: DU145
# Summary of the method: as §1
# FB = test system: FB
# Summary of the method: as §1
# HEPG2 = test system: HEPG2
# Summary of the method: as §1
# OVCAR4 = test system: OVCAR4
# Summary of the method: as §1
Compound,Euclidean distance (786-O),Euclidean distance (A549),Euclidean distance (DU145),Euclidean distance (FB),Euclidean distance (HEPG2),Euclidean distance (OVCAR4)
CC12CCC(CC1=O)C2(C)C (centres undefined) [Camphor],0.669,0.742,0.875,0.818,0.352,1.67
CCCCCCCCCCCCCCCCOP(=O)([O-])OCC[N+](C)(C)C [Miltefosine],1.74,1.27,1.17,1.39,1.15,1.63
CCC/N=C1\S/C(=C\c2ccc(OC[C@H](O)CO)c(Cl)c2)C(=O)N1c1ccccc1C [Ponesimod],1.96,1.39,0.669,1,1.32,1.26
COc1nc(N)nc2c1ncn2[C@@H]1O[C@H](CO)[C@@H](O)[C@@H]1O [Nelarabine],1.28,1.4,0.995,2.02,0.531,1.1
C[C@@H](Nc1cc(F)cc(F)c1)c1cc(C(=O)N(C)C)cc2c(=O)cc(N3CCOCC3)oc12,2.04,1.94,1.72,2.79,0.984,2.9
CC1CC(OC(=O)C(O)c2ccccc2)CC(C)(C)C1 (centres undefined) [Cyclandelate],1.19,1.12,1.02,0.843,0.782,1.02
CCCCOc1ccc(CC(=O)NO)cc1 [Bufexamac],1.36,1.11,0.87,1.25,0.883,1.39
COC(=O)c1cc(OC)c2c(c1-c1c(C(=O)OC)cc(OC)c3c1OCO3)OCO2 [Bifendate],1.36,1.51,0.627,1.22,0.392,1.35
CC[C@H](C)[C@@H]1NC(=O)[C@H](Cc2ccc(O)cc2)NC(=O)[C@@H](N)CSSC[C@@H](C(=O)N2CCC[C@H]2C(=O)N[C@@H](CC(C)C)C(=O)NCC(N)=O)NC(=O)[C@H](CC(N)=O)NC(=O)[C@H](CCC(N)=O)NC1=O [Oxytocin (Syntocinon)],1.83,1.77,0.912,1.41,0.745,0.928
CCCCc1nc(C)c(CC(=S)N(C)C)c(=O)n1Cc1ccc(-c2ccccc2-c2nnn[nH]2)cc1 [Fimasartan],0.829,0.807,0.902,0.862,0.679,0.989
O=C(O)/C=C/c1ccc(O)cc1 [p-Coumaric Acid],1.47,0.995,0.894,0.846,1.05,0.854
CC(=O)O/N=C1\C(=O)N(Cc2cc(Cl)ccc2Cl)c2ccc(Cl)cc21,0.757,0.621,0.687,0.682,0.571,1.34
COC(=O)Nc1nc2cc(C(=O)c3ccccc3)ccc2[nH]1 [Mebendazole],3.02,3.03,3.69,2.58,3,2.7
CN1CCC(=C2c3ccccc3CC(=O)c3sccc32)CC1 [Ketotifen Fumarate],0.851,0.639,0.639,1.17,0.589,1.2
COc1cc2c(Oc3ccc4[nH]c(C)cc4c3F)ncnc2cc1OCCCN1CCCC1 [Cediranib Maleate],4.34,4.46,3.51,4.67,4.09,5.11
O=c1[nH]cnc2c1ncn2[C@@H]1O[C@H](CO)[C@@H](O)[C@H]1O [Inosine],1.3,0.799,0.639,0.936,0.417,1.3
CCCC(=O)O[C@]1(C(=O)COC(C)=O)CC[C@H]2[C@@H]3C[C@H](F)C4=CC(=O)C=C[C@]4(C)[C@@]3(F)[C@@H](O)C[C@@]21C [Difluprednate],1.73,2.5,2.59,1.74,0.695,1.82
COc1c(N2C[C@@H]3CCCN[C@@H]3C2)c(F)cc2c(=O)c(C(=O)O)cn(C3CC3)c12 [Moxifloxacin],1.32,0.519,0.919,1.06,0.804,0.918
CCCCOC(=O)c1ccc(N)cc1 [Butamben],1.09,0.881,0.906,1.05,0.737,1.03
Cc1nc(N(C)C(=O)Cc2ccc(-c3ccccn3)cc2)sc1S(N)(=O)=O [Pritelivir (BAY 57-1293)],0.793,0.531,1.07,0.872,0.577,0.834
CC(C)(C)NCC(O)c1ccc(O)c(CO)c1 (centres undefined) [Salbutamol],1.03,0.738,1.09,0.676,0.894,0.709
CC(C)(C)NCC(O)COc1cccc2c1CC(O)C(O)C2 (centres undefined) [Nadolol],0.954,1.38,1.88,0.792,0.849,1.11
CCOC(=O)C1=C(N)Oc2ccc(Br)cc2C1C(C#N)C(=O)OCC (centres undefined),0.871,1.18,1.12,1.03,1.03,0.791
C[N+]1(C)[C@@H]2C[C@@H](OC(=O)C(O)(c3cccs3)c3cccs3)C[C@H]1[C@@H]1O[C@@H]12 [Tiotropium Bromide hydrate],1.26,0.676,0.73,1.02,0.978,0.837
Oc1ccc2c(c1)CC[C@H](c1ccccc1)[C@@H]2c1ccc(OCCN2CCCC2)cc1 [Lasofoxifene Tartrate],2.93,2.42,3.01,2.8,4.32,2.5

Compound,Euclidean distance (786-O),Euclidean distance (A549),Euclidean distance (DU145),Euclidean distance (FB),Euclidean distance (HEPG2),Euclidean distance (OVCAR4)
N=C(NCCCCCCNC(=N)NC(=N)Nc1ccc(Cl)cc1)NC(=N)Nc1ccc(Cl)cc1 [Chlorhexidine],2.05,3.54,1.97,2.12,2.92,3.25
NC[C@H]1O[C@H](O[C@H]2[C@H](O)[C@@H](O[C@H]3O[C@H](CO)[C@@H](O)[C@H](N)[C@H]3O)[C@H](N)C[C@@H]2N)[C@H](N)C[C@@H]1O [Tobramycin],0.897,1.31,1.34,0.987,0.563,1.4
COc1cccc2c1C(=O)c1c(O)c3c(c(O)c1C2=O)C[C@@](O)(C(=O)CO)C[C@@H]3O[C@H]1C[C@H](N)[C@H](O[C@@H]2CCCCO2)[C@H](C)O1 [Pirarubicin],3.6,4.43,3.47,4.28,4.37,4.83
CCCCCCCCCCCCCCCCCC(=O)O [Stearic acid],1.24,1.11,0.794,1.08,0.463,0.768
OC[C@H]1O[C@H](O[C@H]2O[C@H](CO)[C@@H](O)[C@H](O)[C@H]2O)[C@H](O)[C@@H](O)[C@@H]1O [D-(+)-Trehalose dihydrate],0.894,1.33,1.15,1.04,0.672,1.09
CC(C)N(CCCNC(=O)Nc1ccc(C(C)(C)C)cc1)C[C@H]1O[C@@H](n2cc(Br)c3c(N)ncnc32)[C@H](O)[C@@H]1O,0.633,1.32,1.19,1.58,1.15,0.804
CCN1C(=O)C=CC1=O [N-Ethylmaleimide (NEM)],3.6,1.27,1.23,1.58,0.6,1.06
N.N.O=C([O-])C[O-].[Pt+2] [Nedaplatin],3.19,2.86,4.02,3.24,2.92,2.99
C/C=C1\[C@H]2C=C(C)C[C@]1(N)c1ccc(=O)[nH]c1C2 [(-)-Huperzine A (HupA)],1.09,0.676,0.79,0.881,0.528,1.07
Nc1nc(F)nc2c1ncn2[C@@H]1O[C@H](COP(=O)(O)O)[C@@H](O)[C@@H]1O [Fludarabine Phosphate],2.13,2.48,1.94,3.2,1.57,2.98
C[N+]1(C)CCC(OC(=O)C(O)(c2ccccc2)C2CCCC2)C1 (centres undefined) [Glycopyrrolate],1.08,0.747,1.06,1.02,0.678,1.74
NC(=O)c1noc([C@H](CCCC2CCCCC2)CC(=O)NO)n1,1.23,0.66,0.701,1.25,0.93,0.933
CC(C)(C)OC(=O)N[C@H]1CCCCC/C=C\[C@@H]2C[C@@]2(C(=O)NS(=O)(=O)C2CC2)NC(=O)[C@@H]2C[C@@H](OC(=O)N3Cc4cccc(F)c4C3)CN2C1=O [Danoprevir (ITMN-191)],1.4,0.94,1.41,1.19,2.24,1.69
CN1CCOC(c2ccccc2)c2ccccc2C1 (centres undefined) [Nefopam HCl],1.21,0.668,0.813,1.07,0.77,1.29
CC(C)NC[C@@H](C(=O)N1CCN(c2ncnc3c2[C@H](C)C[C@H]3O)CC1)c1ccc(Cl)cc1,2.01,1.92,1.44,2.24,1.1,1.13
O=C(COc1cccc2c(=O)[nH]ccc12)c1ccccc1,1.49,1.09,0.747,0.832,0.68,0.6
O=C(O)[C@]1(Cc2cccc(Nc3nccs3)n2)CC[C@@H](Oc2cccc(Cl)c2F)CC1,2.59,3.36,0.648,0.818,0.498,2.16
CCC(=O)Nc1cccc(Oc2nc(Nc3ccc(N4CCN(C)CC4)cc3OC)ncc2Cl)c1,1.62,1.63,0.903,1.15,1.61,1.26
COc1ccc(CNc2nc(N3CCC[C@H]3CO)ncc2C(=O)NCc2ncccn2)cc1Cl [Avanafil],1.22,0.789,1.12,0.94,0.764,1.44
CC(C)CCN1c2nc(Nc3cc(F)c(O)c(F)c3)ncc2N(C)C(=O)C1C (centres undefined),1.38,1.84,2.16,1.49,0.771,2.61
Nc1nc2n[nH]nc2c(=O)[nH]1 [Azaguanine-8],1.55,0.834,0.699,1.27,1.17,0.737
CCOc1ccccc1OCCN[C@H](C)Cc1ccc(OC)c(S(N)(=O)=O)c1 [Tamsulosin],1.91,1.28,1.73,1.01,1.38,1.6
CN(C/C=C/C#CC(C)(C)C)Cc1cccc2ccccc12 [Terbinafine],1.56,0.66,0.898,0.587,1.36,1.18
Cc1ccc(-c2c(-c3nn(C)c4ncnc(N5CC[C@H](N6CCCCC6)C5)c34)cnn2C)cc1,0.748,0.927,0.814,1.22,0.843,1.27
